Compound activity as filed in PubChem.
Pf growth 48h: P. falciparum growth inhibition at 48 hours (one generation). 310,000 tested, 5.9% active. Potency, µM (titrated, usually from 28.7 µM), usual class: inhibitors. P. falciparum luciferase growth in erythrocytes, 48 h
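Erythrocytes infected with P. falciparum carrying an integrated firefly luciferase reporter (2% hematocrit, 0.1% parasitemia final) were exposed to compounds in RPMI 1640 with 0.5% Albumax at 37 C, 5% CO2. Growth inhibition was scored as reduced luminescence.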
LmPK inhibitor: inhibitors of Leishmania mexicana pyruvate kinase; Potency, µM (highest dose often 57.5 µM), usual class: inhibitors; AID 1721; purified LmPK, Kinase-Glo ATP luminescence, 1 h; Q27686; 290,000 tested, 0.37% active
Target sequence (Q27686 whole entry, looked up): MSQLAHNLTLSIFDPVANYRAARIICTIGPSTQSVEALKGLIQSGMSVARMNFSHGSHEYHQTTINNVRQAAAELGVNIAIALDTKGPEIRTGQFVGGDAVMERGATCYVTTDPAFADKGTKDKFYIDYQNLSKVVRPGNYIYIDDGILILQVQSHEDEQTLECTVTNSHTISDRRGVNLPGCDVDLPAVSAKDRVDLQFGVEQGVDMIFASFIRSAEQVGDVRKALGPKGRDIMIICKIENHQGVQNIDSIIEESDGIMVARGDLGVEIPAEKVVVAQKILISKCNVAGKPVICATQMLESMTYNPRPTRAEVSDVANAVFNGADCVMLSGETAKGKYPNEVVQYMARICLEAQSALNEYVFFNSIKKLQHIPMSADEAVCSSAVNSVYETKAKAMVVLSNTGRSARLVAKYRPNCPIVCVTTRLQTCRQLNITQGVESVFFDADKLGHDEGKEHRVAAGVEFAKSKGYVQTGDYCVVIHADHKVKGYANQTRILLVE
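Purified LmPK (0.1 nM) with 0.5 mM PEP and 0.1 mM ADP in imidazole buffer pH 7.2 with MgCl2/KCl, 1 h at room temperature. ATP formed was read by luciferase luminescence and normalized to no-enzyme and uninhibited controls.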
CHX counter-1: affects cycloheximide protein synthesis inhibition readout, counter-screen. cell reporter, cycloheximide protein synthesis inhibition counterscreen. max response, %. 300,000 tested, 12% active. AID 2314; in the data active = max response mostly above about 13%, no sharp cut-off; inactive = mostly below about 14%; note: read at 38.3 µM for the half of the compounds with a filed dose
Shiga toxin inh: inhibitors of Shiga toxin in Vero cells; Vero cells, Shiga toxin protein synthesis inhibition reporter; inhibition, % at 38.7 µM; 290,000 tested, 9.2% active; AID 2315; in the data active = inhibition mostly above about 28%, no sharp cut-off; inactive = mostly below about 43%
Pf growth 96h: inhibits malaria parasite growth, 96 h | P. falciparum luciferase reporter growth, 96 h | 320,000 tested, 6.9% active | Potency, µM (series often up to 28.7 µM), actives largely listed as inhibitors
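P. falciparum expressing integrated firefly luciferase grown in erythrocytes (2% hematocrit, 0.05% parasitemia final) with compounds for 96 hours at 37 C, 5% CO2. Growth inhibition read as loss of luminescence after adding luciferase detection reagent.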
LmPK inh confirm: Confirms inhibition of Leishmania mexicana pyruvate kinase. shares compounds with LmPK inhibitor. purified LmPK, Kinase-Glo ATP luminescence, 1 h. Potency, µM (highest dose often 57.5 µM), hits mostly inhibitors. 150 tested, 40% active;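 active = compounds giving a full or partial concentration-response curve, as inhibitors or activators; inconclusive = weak, top-dose-only or unclear curve responses; inactive = no response at any tested dose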
CHX counter-2: protein synthesis counter-screen activity for Shiga toxin hits; 510 tested, 3% active; AID 2318; Potency, µM (highest dose often 38.3 µM), actives largely listed as activators; Cycloheximide counterscreen, protein synthesis reporter, Shiga toxin assay; shares compounds with Shiga toxin inh; calls by dose curve
A number is an active result; . = inactive; ? = inconclusive; / = no result given; + = active, no number; [ ] = remark or other dose. Sampled rows, rich in hits. Any-hit rate of the full collection: about 22%. Unless noted, calls come from the whole dose curve; as a rule, active = well fitted inhibition curve with a large enough effect; inconclusive = small, poorly fitted or top-dose-only effect, or another doubt; inactive = no such curve, though single readings can be large or run the other way.

SMILES	Pf growth 48h	LmPK inhibitor	CHX counter-1	Shiga toxin inh	Pf growth 96h	LmPK inh confirm	CHX counter-2
CCC(=O)N1CCN(c2ccc(NC(=O)c3ccccc3)cc2)CC1	.	.	.	46.9	.	/	?
Cc1c(NS(=O)(=O)c2cc(C(=O)NC(C)c3ccccc3)ccc2Cl)c(=O)n(-c2ccccc2)n1C (stereo not drawn)	.	/	/	/	?	/	/
Cc1cc(OCC(=O)Nc2ccc(CN3CCOCC3)cc2)c2c(C)c(C)c(=O)oc2c1	?	.	.	.	?	/	/
COc1ccc(/C=N/NC(N)=S)cc1OC(=O)c1cccc2ccccc12	?	.	23.3	55.9	?	.	/
CCC(COC(=O)NC)NC(=O)Oc1cccc(C)c1 (stereo not drawn)	.	.	.	.	?	/	/
O=C(O)c1cc([N+](=O)[O-])ccc1N1CCCCC1	.	.	.	.	?	/	/
CC(=O)N[C@@H]1C(O)OC(CO)C(O)C1O (stereo partly drawn)	.	/	/	/	.	/	/
CN(C)c1ccc(/C=C/C#N)cc1	.	.	.	30.7	.	/	.
O=S(=O)(Nc1ccc(O)c(NS(=O)(=O)c2ccccc2)c1)c1ccccc1	.	0.447µM	.	.	.	.	/
Cc1cc(NC(=O)c2ccccc2)ncc1NC(=O)c1ccco1	.	14.1µM	18.0	87.4	/	16.3µM	/
Cc1ccc(-n2[nH]c(C)c(/C=N/c3ccccn3)c2=O)cc1	.	.	.	.	.	?	/
CC1(C)CC(=O)C(C=Nc2ccccc2C(=O)O)=C(O)C1	.	.	.	.	.	/	/
CC[N+](CC)(CCO)CCCN1C(=O)C2CC=C(Cl)CC2C1=O (stereo not drawn)	.	.	.	142.6	.	/	.
CN(C)c1nc2c(c(N)nn2-c2ccc(Cl)cc2)c(=O)o1	.	.	.	.	.	.	/
CSc1nc(SCCO)c2sc3nc(-c4ccco4)c4c(c3c2n1)CC(C)(C)OC4	?	.	.	80.6	?	/	.
COc1ccc2cc(C(=O)NCc3ccccc3)[nH]c2c1	.	.	.	31.3	.	/	?
O=C(O)C1CC=CCC1C(=O)Nc1ccc(N2CCN(Cc3ccccc3)CC2)cc1 (stereo not drawn)	.	.	.	.	.	/	/
COc1ccc(N=Nc2n(C)c3ccccc3[n+]2C)cc1	0.738µM	1.41µM	.	.	0.522µM	13µM	/
O=C(Nc1ccc(CN2CCCCC2)cc1)Nc1ccc(Br)cc1Cl	?	.	.	.	.	/	/
Cc1cccc(C(=O)NNC(=O)c2ccccc2)c1	.	.	.	+	.	/	?
CC(=O)c1ccc(-n2c(CCC(=O)O)ccc2-c2ccccc2)cc1	.	.	.	.	.	/	/
CCn1c(SCC(=O)Nc2sc3c(c2C#N)CCC(C(C)(C)C)C3)nnc1-c1ccco1 (stereo not drawn)	.	.	.	.	?	.	/
COc1ccc(-c2nc(-c3ccccn3)no2)cc1	.	1.58µM	.	.	.	6.51µM	/
CCN(CCCNC(=O)C1CCN(C(=O)c2cc3sccc3n2C)CC1)Cc1ccccc1	?	.	.	.	?	/	/
COc1ccc2nc(SCC(=O)Nc3ccc4c(c3)CCC4)[nH]c2c1	.	.	.	41.6	.	/	.
SMILES	Pf growth 48h	LmPK inhibitor	CHX counter-1	Shiga toxin inh	Pf growth 96h	LmPK inh confirm	CHX counter-2
O=c1c2ccccc2[se]n1-c1ccccc1	?	22.4µM	.	.	?	13µM	/
COc1cc(OC)cc(C(=O)NN(CCC#N)C2=NS(=O)(=O)c3ccccc32)c1	.	.	.	.	.	/	/
O=C(NCCCO)/C(=C\c1ccco1)NC(=O)c1ccco1	.	.	.	38.0	?	/	.
CCn1c(SCC(=O)O)nnc1-c1ccc2[nH]c(C)c(C)c2c1	.	.	.	26.7	.	/	.
Cc1cc(NC(=O)COC(=O)c2c(C)nn(Cc3ccccc3Cl)c2Cl)no1	.	.	.	.	.	/	/
Cn1c(-c2ccc(Br)o2)nc2ccccc21	.	7.94µM	28.8	.	.	20.6µM	/
O=c1[nH]c(=O)n(Cc2ccco2)c2c1C(C(F)(F)F)(C(F)(F)F)N=C(c1ccc(F)cc1)N2	?	.	.	66.5	/	/	.
Cc1nc(SCCCSc2n[nH]c(C)n2)n[nH]1	.	.	.	.	/	/	/
CCC(=O)Nc1ccc(C(=O)NNC(=O)c2ccccc2)cc1	.	.	.	31.8	.	/	.
OC(CN1CCCCC1)Cn1c2ccccc2c2ccccc21 (stereo not drawn)	?	.	.	.	.	/	/
Cc1ccc(N2C(=O)c3ccccc3C2O)nc1 (stereo not drawn)	.	7.08µM	.	.	?	18.3µM	/
CC(C)(C)c1ccc(C(=O)NCC(=O)N/N=C/c2cccnc2)cc1	.	.	.	.	.	/	/
Cc1sc(NC(=O)C2CCCC2)c(C#N)c1C	.	.	.	18.9	.	/	.
O=c1cc(O)c(Cl)c[nH]1	.	/	/	/	?	/	/
Cc1ccccc1-c1nc(-c2ccccn2)no1	.	2.51µM	.	.	?	11.6µM	/
CC(OC(=O)/C=C/c1ccc2ccccc2n1)C(=O)NCc1ccccc1 (stereo not drawn)	.	/	/	/	.	/	/
Cc1cc(NS(=O)(=O)c2ccc(NC(=O)CCCOc3ccccc3C)cc2)no1	.	.	.	.	.	/	/
Cc1ccccc1OCC(=O)Nc1ccc(C(=O)Nc2ccccc2C(=O)O)cc1	?	.	.	.	?	/	/
Cc1noc(C)c1CSCc1ccc(Cl)cc1	.	.	.	.	.	/	/
CCCS(=O)(=O)N1CCCC(C(=O)NC2CCCC(C)C2C)C1 (stereo not drawn)	.	.	.	.	?	/	/
CCN1C(=O)C2(SC(NC(C)=O)=NN2C(C)=O)c2cc(C)ccc21 (stereo not drawn)	.	.	.	.	?	.	/
CCOc1ccc2nc(SCC(=O)NC3CCCCC3)[nH]c2c1	.	.	.	43.8	.	/	.
COC(=O)CSc1ccc2nnc(-c3ccc(F)cc3)n2n1	.	.	.	.	.	.	/
O=C(c1ccc(Br)cc1)N1CCC(C(=O)N2CCN(Cc3ccccc3)CC2)CC1	.	.	.	.	.	/	/
CC(=O)Nc1ccc(S(=O)(=O)N2CCC(C(=O)O)(c3ccccc3)CC2)cc1	.	.	.	/	?	/	/
SMILES	Pf growth 48h	LmPK inhibitor	CHX counter-1	Shiga toxin inh	Pf growth 96h	LmPK inh confirm	CHX counter-2
O=C(/C=C/Nc1ccc(Oc2ccccc2)cc1)c1ccco1	.	7.94µM	55.7	70.3	.[5.75 µM]	20.6µM	/
CCCCc1ccc(NS(=O)(=O)N(C)C)cc1	.	.	.	71.9	10.4µM	/	.
O=C(CCCCCN1C(=O)[C@@H]2Cc3ccccc3CN2C1=O)Nc1cccc(F)c1	?	.	.	.	?	/	/
O=C(/C=C/c1cn(CC(O)CN2CCCCC2)c2ccccc12)c1cccs1 (stereo not drawn)	8.28µM	.	.	31.8	?	/	.
CCOC(=O)c1c(C)[nH]c(C2=NNC(=NC3CC3)SC2)c1C	.	.	.	32.0	.	/	0.0504µM
COC(=O)COc1ccc(/C=C2/SC(=O)N(CC(=O)N3CCCC3)C2=O)cc1Br	.	.	.	.	.	.	/
COCCCNC(=S)N1CCN(c2nc(-c3ccccc3)cs2)CC1	.	.	.	.	?	/	/
